Assay in all cases: NCI-60 one-dose screen, 48 h (100 = growth as untreated, 0 = no growth, -100 = all killed)
Holding throughout (conditions): 10 µM unless noted

Test [1] concerns HCT-15 colon.
For test [2], the system named is HT29 colon.
For test [3], the system named is SNB-19 CNS.
The test system of test [4] is U251 CNS.
Test [5] relates to PC-3 prostate.
The subject of test [6] is SK-MEL-5 melanoma.
Test [7] relates to UACC-62 melanoma.
Test [8] has as its system LOX IMVI melanoma.
The subject of test [9] is SK-MEL-28 melanoma.
Test [10] relates to EKVX NSCLC.
The subject of test [11] is SN12C renal.
The subject of test [12] is UO-31 renal.
Test [13] deals with TK-10 renal.
Test [14] has as its system ACHN renal.
The test system of test [15] is CAKI-1 renal.
Test [16] concerns CCRF-CEM leukemia.
Test [17] concerns MOLT-4 leukemia.
Test [18] deals with SK-MEL-2 melanoma.
Test [19] has as its system A498 renal.

Each structure is given as a SMILES string. This is part of a sample that, as a whole, favours compounds with a hit. Of some 83,000 tested, about 20% had one in any assay.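 The test compound was applied at a single concentration to cells in 96-well plates for 48 hours, and percent growth was recorded.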 Unmarked numbers belong to inactive results. Calls of active or inactive are those of the source. Rule for the calls: active = growth percent below 10; inactive = the rest.

`O=C(Nc1cccc(C(=O)N2CCc3ccc(Cl)cc32)c1)c1ccco1`: the growth is 24.2% in [1]; 15.9% in test [2]; 37.6% in test [3]; 36.7% in test [4]; 69.7% in test [5]; 24.3% in test [6]. For the same compound, the growth is 36.3% in [7]; 35.9% in test [8]; 59.9% in test [9]; 54.1% in test [10]; 49.6% in [11]; 45.1% in test [12]. In addition, the growth in test [13] was 77.6%; in test [14] it was 48.2%; in test [15], 29.6%; in test [16] it was 29.4%; in test [17] it was 30.1%.
For the compound `Cn1c(N2NC(=O)C(N=Nc3ccc(S(N)(=O)=O)cc3)C2=O)nc(-c2ccco2)c(C#N)c1=O` (configuration not stated), the growth is 61.7% in test [1]; 85.3% in test [2]; 99.7% in [3]; 96.9% in test [4]; 82.9% in test [5]; 98% in test [6]. Moreover, the growth is 83.5% in [7]; 76.8% in [8]; 102% in test [9]; 117% in [18]; 107% in [10]; 92.6% in [11]. For the same compound, the growth in test [12] is 63.2%; in test [13], 131%; in test [14] it was 81.6%; in test [15], 69.8%; in test [19], 122%; in [17], 4.74% (active).
In the case of `Cc1ccc(S(=O)(=O)Nn2c3c(cc(-c4nc5ccccc5s4)c2=O)CCCCCC3)cc1`, the growth was 97% in test [1]; 112% in test [2]; 99.2% in test [3]; 99.9% in test [4]; 99.7% in [5]; 96.2% in [6]. The growth in test [7] is 84.4%; in test [8], 95.9%; in test [9] it was 110%; in test [18], 99.2%; in test [10], 92.5%; in test [11] it was 95.9%. The growth is 78.9% in [12]; 111% in test [13]; 97.5% in [14]; 86.6% in test [15]; 105% in [16]; 100% in [17].
Regarding `CCCCCCCCOc1ccc(/C=N/Nc2cc(C)nc3ccc(Br)cc23)cc1`, the growth in test [1] is 21%; in [2], 11.9%; in test [3] it was 76.1%; in test [4], 16.5%; in test [5], 60.8%; in test [6] it was 76.9%. Besides, the growth is 92.7% in test [7]; 22.4% in [8]; 80.9% in [9]; 96.2% in [18]; 85% in test [10]; 68.2% in test [11]. Further, the growth in test [12] was 64.7%; in test [13] it was 90.3%; in test [14], 52.1%; in test [15], 84.1%; in [16], 7.66% (active); in test [17], 58%.
For `Cc1c(C(=O)NCCC(=O)NO)sc2ncnc(Nc3ccc(NC(=O)Nc4cccc(C(F)(F)F)c4)cc3)c12`, the growth was 101% in test [1]; 110% in [2]; 93.6% in test [3]; 80.2% in test [4]; 100% in [5]; 97.1% in test [6]. The growth in test [7] was 99.6%; in test [8], 94.5%; in [9], 110%; in [18] it was 109%; in test [10], 90.8%; in test [11], 100%. Also, the growth is 87.1% in test [12]; 140% in test [13]; 102% in test [14]; 99.3% in [15]; 98.8% in test [16]; 106% in test [17].
As to `Cn1c(-c2c(N)n(CCCN3CCOCC3)c3nc(C#N)c(C#N)nc23)nc2ccccc21`, the growth in test [1] is 67.1%; in test [2] it was 68%; in [3], 76.1%; in test [4] it was 67.8%; in test [5], 35.5%; in test [6], 92.9%. Besides, the growth in test [7] is 77.2%; in test [8] it was 67.7%; in [9] it was 59.1%; in test [18], 109%; in [10], 66.3%; in test [11] it was 40.5%. In addition, the growth in test [12] is 12.4%; in test [13] it was 46.8%; in test [14] it was -79.1% (active); in test [15], 57.6%; in test [19] it was 90.6%; in [17], 31.5%.
With `O=C(Cc1ccc(/C=C/C(=O)c2ncc[nH]2)cc1)Nc1ccc(Cl)cc1`, the growth in test [1] is -25% (active); in test [2], 0.843% (active); in test [3], 4.9% (active); in test [4] it was -60.6% (active); in [6], 52.5%; in test [7] it was 41.2%. Further, the growth in test [8] was -37.1% (active); in test [9] it was 67.9%; in [18] it was 94.9%; in test [10], 65.2%; in test [11] it was 7.28% (active); in [12], 2.84% (active). Moreover, the growth in test [13] was 59.8%; in test [14] it was 42.7%; in test [15], 32.1%; in [16] it was -6.35% (active); in test [17], 5.1% (active).
As for `O=C1c2c(c3c4cccc(F)c4[nH]c3c3ccc4ccccc4c23)C(=O)N1O`, the growth in test [1] is 15.5%; in [2] it was 23.8%; in [3] it was 30.2%; in [4], 26.8%; in [5] it was 32.5%; in test [6] it was 9.72% (active). Moreover, the growth in test [7] was 26.9%; in test [8], 18.4%; in test [9], 58.5%; in test [10] it was 63.8%; in [11] it was 41.5%; in [12] it was 30.4%. The growth is 91.1% in test [13]; 27.8% in [14]; 29.4% in test [15]; 27.2% in test [19]; 7.09% (active) in test [16]; 3.29% (active) in [17].
With `COc1cc(CC(=O)c2ccc(O)c(OC)c2)ccc1O`, the growth is 110% in [1]; 94.3% in [2]; 98.2% in test [3]; 92.5% in test [4]; 83.1% in test [5]; 101% in [6]. The growth in test [7] is 94.8%; in [8], 96.7%; in test [9], 97.2%; in test [18] it was 106%; in [10], 111%; in test [12] it was 87.5%. Also, the growth in [13] was 102%; in test [14], 102%; in test [15], 98.8%; in [16], 94.2%; in test [17] it was 80%.
In the case of `O=C1Nc2ccccc2/C1=C\c1c(-c2ccc(F)cc2)nc2ccccn12`, the growth in test [1] was 58.2%; in test [2], 58.7%; in [3], 77.7%; in test [4], 93.3%; in test [5], 62.5%; in test [6] it was 58%. Besides, the growth in test [7] was 65.1%; in test [8], 68.3%; in test [9], 87.2%; in test [18], 75.5%; in test [10], 45.6%; in test [11], 82.5%. Further, the growth in test [12] was 41%; in test [13] it was 109%; in [14], 54.9%; in test [15], 44.3%; in test [19], 70.8%; in test [16], 67.9%. For the same compound, the growth in test [17] was 57%.
For the compound `CC1=C(C(=O)/C=C/c2ccc(N(C)C)cc2)C(c2ccccc2)NC(=S)N1` (configuration not stated), the growth is 105% in [1]; 102% in test [2]; 95.1% in [3]; 101% in test [4]; 98.3% in [5]; 99.3% in test [6]. Besides, the growth is 94.3% in [7]; 98.5% in [8]; 110% in test [9]; 102% in test [18]; 97.7% in test [10]; 96.9% in test [11]. In addition, the growth is 75.4% in [12]; 107% in test [13]; 100% in [14]; 89.8% in [15]; 108% in [16]; 101% in [17].
As to `O=C(c1nc2ccccc2[nH]1)C1C(c2ccc(Br)cc2)C2CC3CCCC[C@H]3N2[C@@]12C(=O)Nc1cc(Cl)ccc12` (some centres not stated), the growth in test [1] was 23.7%; in test [2] it was 27.9%; in test [3] it was 49.8%; in [4] it was 43.9%; in test [5], 28.4%; in [6] it was 51%. Moreover, the growth is 58% in [7]; 30% in test [8]; 62.4% in test [9]; 73.3% in test [18]; 37% in [10]; 39.7% in test [11]. The growth in test [12] is 20.6%; in test [13] it was 40.7%; in [14] it was 29.9%; in test [15] it was 17.7%; in test [16], 32%; in test [17], 6.93% (active).
As for `O=C(/C(=C/c1ccc([N+](=O)[O-])cc1)SCc1ccc(F)cc1)c1ccc(F)cc1`, the growth in [1] was 37.2%; in test [2] it was 22%; in test [3] it was 68.4%; in [4], 37.5%; in [5], 78.3%; in test [6], 95.4%. Further, the growth was 63.7% in test [7]; 32% in [8]; 103% in [9]; 90.4% in test [18]; 101% in test [10]; 82.4% in [11]. In addition, the growth is 54.3% in test [12]; 79.4% in test [13]; 91.1% in test [14]; 75.2% in test [15]; 79.4% in test [19]; 7.75% (active) in test [16]. Besides, the growth in [17] is 21.9%.
Turning to `N/C(=N\C(N)=N\c1nc2ccccc2s1)c1cnccn1`, the growth in [1] is 11.6%; in test [2] it was 24.1%; in test [3], 37.4%; in test [4], 35.1%; in test [5], 31.1%; in test [6] it was -48.5% (active). Further, the growth in [7] is -20.8% (active); in test [8] it was 15.1%; in test [9] it was 21.6%; in test [18], 3% (active); in test [10], 48%; in test [11], 36.7%. In addition, the growth in test [12] was -12.9% (active); in test [13], 37.9%; in test [14], 26.2%; in [15], 15.5%; in test [16], 14.6%; in test [17], 8.63% (active).
As to `CC(C)(C)c1cc(/C=N/NC(=O)c2ccccc2NC(=O)c2cccs2)c(O)c(C(C)(C)C)c1`, the growth in [1] is 17.1%; in [2], 25.3%; in test [3], 40.6%; in [4], 13.8%; in [5], 30.3%; in test [6], 22.9%. The growth in [7] is 13.1%; in [8], -34.2% (active); in test [9], 51.5%; in test [18] it was 36.9%; in test [10] it was 35%; in test [11] it was 40.6%. Moreover, the growth in test [12] was 10.7%; in [13] it was 28.8%; in test [14], 21.9%; in test [15], 19.8%; in [16], 4.59% (active); in test [17], 16.5%.
As for `COc1c(Cl)c2c(c(OC)c1OC)-c1ccc(SC)c(=O)cc1[C@@H](NC(=O)OCC(F)(F)F)CC2`, the growth in [1] was 9.54% (active); in test [2], 13.5%; in [3], 29.4%; in test [4], 20.6%; in [5], 24.7%; in test [6], -7.65% (active). Moreover, the growth is 34.4% in test [7]; 15.1% in [8]; 63% in test [9]; 46.3% in test [18]; 40% in test [10]; 24.2% in test [11]. The growth in test [12] is 28.6%; in test [13] it was 44.5%; in test [14], 25.8%; in test [15] it was 15.6%; in [16] it was 4.8% (active); in [17] it was 3.85% (active).

These data come from PubChem BioAssay (NCI).
